# Measured values as given in PubChem BioAssay (Tox21).
# Active and inactive are the calls of the source. Calls come from the whole dose curve; as a rule, active = well fitted curve in the direction sought with a large enough effect in the repeat runs; inconclusive = weak or mixed curves; inactive = flat fitted curve, though single readings scatter.
# Assay: qHTS assay to test for compound auto fluorescence at 590 nm (red) in HepG2 cells (AID 720674)
# Conditions: HepG2 autofluorescence, red 540/590 nm, 1 h; series mostly up to 91.3 µM; fluorescence, relative to Rose Bengal: at the top concentration
# Description: U.S. Tox21 Program National Center for Advancing Translational Sciences [NCATS] NIH Chemical Genomics Center [NCGC] U.S. Environmental Protection Agency [EPA] National Institutes of Environmental Health Sciences [NIEHS] National Toxicology Program [NTP] U.S. Food and Drug Administration [FDA] Tox21 Assay Overview: Compound auto fluorescence often interferes with screening of the compound library against various biological targets and signaling pathways. Some of these compounds may have fluorophoric properties. Such properties may interfere with the assay outputs resulting in false positives and/or negatives. To decrease such complications and ensure the compound activities are relevant in terms of biological response, the Tox21 10K compound library was screened for auto fluorescence. From the fluorophores used as reporter signals in our screening assays, the auto fluorescence equivalencies of compounds against three fluorophores have been evaluated: Triamterene, Fluorescein and Rose Bengal sodium for blue, green and red fluorescence, respectively. The fluorescence intensities were measured using Excitation/Emission wavelengths at 405/460nm, 485/535nm and 540/590nm for blue, green and red labels, respectively. This assay includes the red fluorescence data.
# Tox21 Assay Protocol Summary: 2,000 HepG2 cells in 5 uL of culture medium (MEM containing 10% FBS) per well were dispensed into black wall/clear bottom 1536-well plates using a Multidrop Combi Dispenser (ThermoFisher Scientific, Waltham, MA). The assay plates were incubated overnight at 37 C to allow cell attachment to the well bottom, followed by the transfer of 23 nL compound or DMSO vehicle by a pintool work station (Kalypsys , San Diego, CA). After the assay plates were incubated for 1 hr at 37 C and 5% CO2, fluorescence intensities in the assay plates were measured by an Envision (PerkinElmer, Shelton, CT) plate reader using three labels for measuring blue, green and red fluorescence at […] 460, 535 and 590 nm respectively.
# % is set by controls: 0 for no effect and ±100 for the full control effect.
Structure (SMILES),"fluorescence, relative to Rose Bengal",outcome
CCCCN(CCCC)C(=S)[S-].CCCCN(CCCC)C(=S)[S-].[Ni+2],0.0493% [at 46 µM] (inactive),
CN1[C@@H]2CC[C@H]1CC(O)C2 (stereo not given in full),0.0202% [at 95.7 µM] (inactive),
CCCCON=O,0.147% [at 95.7 µM] (inactive),
CN1CCc2cc3c(cc2C1O)OCO3 (stereo not given),0.0603% (inactive),
N#Cc1ccc(N(CC(N)=O)CC(F)(F)F)cc1C(F)(F)F,0.142% (inactive),
CCC(C)Nc1c([N+](=O)[O-])cc(C(C)(C)C)cc1[N+](=O)[O-] (stereo not given),-0.0582% (inactive),
CC(Cc1ccc(OCC(=O)O)cc1)NCC(O)c1csc(C(F)(F)F)n1 (stereo not given),-0.18% (inactive),
CNC(=O)Oc1cc(C)cc(C(C)C)c1,-0.116% (inactive),
CC(=O)[O-].CC(=O)[O-].CC(=O)[O-].[Sb+3],-0.0388% [at 3.72 µM] (inactive),
CC(=O)[O-].CC(=O)[O-].O.O.[Zn+2],-0.141% (inactive),
O=C(O)CCCCCCNC1c2ccccc2CCc2ccccc21,-0.0476% [at 46 µM] (inactive),
Oc1cccc(Cl)c1Cl,-0.153% (inactive),
Nc1ccc(N=Nc2ccccc2)cc1,-0.295% (inactive),
CC(C)N(C(=O)CCl)c1ccccc1,,inactive
CN=C=O,-0.112% [at 95.7 µM] (inactive),
Cc1cnc2c(C(=O)O)c(Cl)ccc2c1,-0.146% (inactive),
CC(Cc1ccc2c(c1)OCO2)NO (stereo not given),-0.0218% [at 95.7 µM] (inactive),
CCOC(=O)Cc1ccccc1,0.0859% (inactive),
CC(=O)[O][Sn]([c]1ccccc1)([c]1ccccc1)[c]1ccccc1,-0.418% (inactive),
Oc1ccc([C@H]2CNCc3c2ccc(O)c3O)cc1O,-0.129% [at 46 µM] (inactive),

Structure (SMILES),"fluorescence, relative to Rose Bengal",outcome
C[N+]1(C)[C@@H]2CC[C@H]1CC(OC(=O)C(CO)c1ccccc1)C2 (stereo not given in full),,inactive
C[C@H]1[C@H](c2ccc(Cl)cc2)SC(=O)N1C(=O)NC1CCCCC1,-0.0754% (inactive),
O=C(N[C@@H]1N=C(c2ccccc2F)c2cccc3c2N(CC3)C1=O)c1cc2ccccc2[nH]1,0.159% [at 46 µM] (inactive),
COC(=O)/C=C(\C)OP(=O)(OC)OC,0.0171% (inactive),
[Cl][Hg][c]1ccccc1,0.434% (inactive),
CN(C)CCc1c[nH]c2ccccc12,-0.18% [at 95.7 µM] (inactive),
CCCCCCC[CH2][Sn]([Cl])([Cl])[CH2]CCCCCCC,-0.145% (inactive),
CN(C)c1ccc(N)cc1,-0.0407% (inactive),
CCN(CC)CCN1C(=O)CN=C(c2ccccc2F)c2cc(Cl)ccc21,-0.0906% [at 46 µM] (inactive),
N#CCCl,-0.118% [at 95.7 µM] (inactive),
Cc1c([N+](=O)[O-])cc2c(c1[N+](=O)[O-])C(C)(C)CC2(C)C,0.185% (inactive),
O=S(=O)(NS(=O)(=O)C(F)(F)F)C(F)(F)F,0.685% (inactive),
Nc1nc(N)c(N)c(N)n1,1.66% (inactive),
C#CC1(O)CCCCC1,0.196% (inactive),
CCN(CC)C(=O)N[C@@H]1C=C2c3cccc4[nH]cc(c34)C[C@@H]2N(C)C1,0.833% [at 46 µM] (inactive),
ClC(Cl)C(Cl)(Cl)Cl,0.297% (inactive),
CCCCn1cc[n+](C)c1 (tested in a mixture with another compound),0.347% (inactive),
CCOP(=O)(Sc1ccccc1)Sc1ccccc1,-0.516% (inactive),
CSC(C)(C)/C=N/O,-0.0114% (inactive),
ClSC(Cl)(Cl)Cl,0.0626% (inactive),
